Activity calls are given as the source filed them.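 How the source made its calls: active means mean duplicate potentiation above the buffer control mean plus 5 SD of buffer wells; inactive means the rest.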

The target of this test is Potassium voltage-gated channel subfamily KQT member 2 (Rattus norvegicus) (UniProt O88943). The experiment in a line: KCNQ2 thallium flux enhancement – KCNQ2-CHO-K1 cells, selectivity assay for KCNQ1 potentiator project (AID 493009).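 Further: assay conditions were tuned for KCNQ1 rather than KCNQ2 modulators; signal is max minus min fluorescence divided by baseline after thallium stimulus.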 Conditions: FluxOR thallium flux fluorescence, at 10 µM; hits give high values, scaled: buffer 0, activator control 100.
Chain of Potassium voltage-gated channel subfamily KQT member 2 (Rattus norvegicus) (O88943 whole entry, looked up): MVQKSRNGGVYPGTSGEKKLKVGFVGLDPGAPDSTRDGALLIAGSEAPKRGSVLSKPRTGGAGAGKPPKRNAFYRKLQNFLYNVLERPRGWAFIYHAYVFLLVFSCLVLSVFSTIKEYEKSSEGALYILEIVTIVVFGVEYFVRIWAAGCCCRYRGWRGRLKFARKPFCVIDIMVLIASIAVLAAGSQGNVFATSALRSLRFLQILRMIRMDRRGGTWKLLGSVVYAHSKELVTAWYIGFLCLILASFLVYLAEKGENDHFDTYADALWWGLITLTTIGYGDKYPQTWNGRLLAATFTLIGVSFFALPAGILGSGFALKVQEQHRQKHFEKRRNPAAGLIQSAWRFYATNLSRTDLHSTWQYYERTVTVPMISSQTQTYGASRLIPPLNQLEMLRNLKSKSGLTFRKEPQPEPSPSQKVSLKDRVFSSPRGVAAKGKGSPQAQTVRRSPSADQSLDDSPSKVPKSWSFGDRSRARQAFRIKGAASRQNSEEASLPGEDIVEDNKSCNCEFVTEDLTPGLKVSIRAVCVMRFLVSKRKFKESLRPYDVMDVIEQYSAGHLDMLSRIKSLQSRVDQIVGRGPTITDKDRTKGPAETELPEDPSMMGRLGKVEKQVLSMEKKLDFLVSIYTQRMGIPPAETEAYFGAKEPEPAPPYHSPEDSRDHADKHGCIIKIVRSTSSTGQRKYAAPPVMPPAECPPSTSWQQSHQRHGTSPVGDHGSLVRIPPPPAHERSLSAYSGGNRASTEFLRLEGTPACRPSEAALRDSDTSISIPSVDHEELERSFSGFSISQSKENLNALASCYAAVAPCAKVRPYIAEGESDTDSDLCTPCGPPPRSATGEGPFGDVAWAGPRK
As for `CCOc1ccc(CN(CCC#N)C(=S)NC(=O)c2ccccc2)cc1`, the potentiation is 216% (active).

With `CCOC(=O)Cc1csc(NC(=S)NC(=O)c2ccccc2Br)n1`, the potentiation is 239% (active).

As for `Cc1sc2nc[nH]c(=S)c2c1-c1ccccc1`, the potentiation was 304% (active).

For the molecule `O=C(O)CCCN1C(=O)C2C3c4ccccc4C(c4ccccc43)[C@@H]2C1=O` (stereo not given in full), the result was inactive.

Regarding `CN1C=CC=C/C1=C1\SC(=S)N(Cc2ccccc2)C1=O`, the outcome was inactive.

Turning to `CCN1c2ccccc2-c2nc3ccccc3n2C1c1cccnc1` (stereo not given), the outcome was inactive.

With `Cc1sc(N/N=C/c2ccco2)nc1-c1ccccc1`, the result was inactive.

In the case of `Cc1ccc(OCC(=O)NNC(=S)NC(=O)c2cccs2)c(C)c1`, the potentiation was 238% (active).

`COc1cccc(-c2nnc(Nc3nc4c(F)cccc4s3)o2)c1`: the potentiation is 280% (active).

Turning to `O=C1CC(c2ccccc2)CC(O)=C1C=Nc1ccc(O)cc1` (stereo not given), the outcome was inactive.

With `CCn1ncc(Cl)c1C(=O)NC(=S)Nc1ccccc1Br`, the potentiation is 340% (active).

Regarding `Oc1c(Cl)cc(Cl)cc1/C=N/c1nccs1`, the outcome was inactive.

With `CCN(CC)C(=O)c1[nH]cnc1C(=O)NCC(=O)OC(C)(C)C`, the outcome was inactive.

On to `Cc1cc(S(=O)(=O)N2CCOCC2)ccc1OCC(=O)NCc1ccccn1`, for which the result was inactive.

`Cc1ccc2nc3c(cc(C(=O)NCC4CCCO4)c(=N)n3C3CCCC3)c(=O)n2c1` (stereo not given): the outcome was inactive.

As to `Cc1ccc2nc(C)cc(N/N=C/c3cccnc3)c2c1`, the outcome was inactive.

On to `CC1(C)CC(=O)C2=C(C1)N(c1cccc(Cl)c1)C(=O)NC2(C(F)(F)F)C(F)(F)F`, for which the result was inactive.

Take `Cc1csc(N/N=C/c2ccc([N+](=O)[O-])cc2)n1`: the potentiation is 158% (active).

Regarding `O=C(COC(=O)C12CC3CC(CC(C3)C1)C2)NCCCc1ccccc1`, the outcome was inactive.

For `O=C(Nc1ccc2[nH]c(=S)sc2c1)c1ccccc1`, the potentiation was 154% (active).

Turning to `CC1CCc2c(sc(NS(=O)(=O)c3ccccc3)c2C(=O)OC(C)C)C1` (stereo not given), the potentiation is 380% (active).

For `O=C(O)C1C2CCC(O2)C1C(=O)NCCC1=CCCCC1` (stereo not given), the outcome was inactive.

As for `CCOC(=O)c1cc2c(=O)n3ccccc3nc2n(CCCOC)c1=NC(=O)c1ccncc1`, the outcome was inactive.

In the case of `CCC1CCCCN1C(=S)NC(=O)c1cccs1` (stereo not given), the potentiation is 493% (active).

Take `Cc1cc(N2CCN(C)CC2)nc2ccc(NC(=S)NCCCN3CCc4ccccc4C3)cc12`: the outcome was inactive.

With `CN(CC(=O)Nc1ccc(F)c(F)c1F)C(=O)CC1OC(=O)c2ccccc21` (stereo not given), the result was inactive.

As for `COc1cc2c(cc1OC)CN(C(=O)COc1ccccc1[N+](=O)[O-])CC2`, the outcome was inactive.

For the molecule `OC[C@H]1O[C@H](OC[C@H]2O[C@H](OC[C@H]3O[C@H](O[C@]4(CO)O[C@H](CO)[C@@H](O)[C@@H]4O)[C@H](O)[C@@H](O)[C@@H]3O)[C@H](O)[C@@H](O)[C@H]2O)[C@H](O)[C@@H](O)[C@H]1O`, the result was inactive.

Turning to `COc1ccccc1C(=O)OCC(=O)Nc1ccc(Cl)cn1`, the outcome was inactive.

On to `Cc1ccccc1Cn1c(O)c(N=NC(=S)Nc2ccccc2F)c2ccccc21`, for which the result was inactive.

Consider `CC(=O)NC1=C(NC2CCS(=O)(=O)C2)C(=O)c2ccccc2C1=O` (stereo not given), for which the outcome was inactive.

Turning to `COc1cccc(N=Nc2ccc(O)c3ncccc23)c1`, the potentiation is 170% (active).

Consider `Cn1nccc1C(=O)NC(=S)Nc1cc(Cl)cc(Cl)c1`, for which the potentiation was 178% (active).

As for `CN(C)c1ccc(-c2nn3c(-c4ccccc4Cl)nnc3s2)cc1`, the outcome was inactive.

For the molecule `CC(=O)c1ccc(OCc2cc(C(=O)N(C)Cc3nc4c(C)cccc4[nH]3)no2)cc1`, the outcome was inactive.

For the molecule `COC(=O)c1ccc(N2CCN(S(=O)(=O)c3ccc(Br)cc3)CC2)c([N+](=O)[O-])c1`, the result was inactive.

In the case of `Cc1ncc(CN2CCC(CO)(CCc3ccccc3)CC2)s1`, the result was inactive.

Take `O=C(c1ccc(-c2ccccc2)cc1)N1CCCC1`: the potentiation is 233% (active).

Regarding `Cc1ccc2oc(C(=O)N3CCN(c4cccc(C)n4)CC3)c(C)c2c1`, the outcome was inactive.

Take `C/C(=N\NC(=O)C(=O)Nc1cccc(C(F)(F)F)c1)c1ccc(Cl)s1`: the outcome was inactive.

These data come from PubChem BioAssay.
